Screening data deposited in PubChem by National Center for Advancing Translational Sciences (NCATS).
Only a selection was taken, and hits are over-represented in it overall.
KDM5B inhibitor – KDM5B demethylase inhibition. Q9UGL1. KDM5B demethylase, FDH-coupled NADH fluorescence (FDH is formaldehyde dehydrogenase). Potency, µM (top dose mostly 57.7 µM), hits mostly inhibitors. hit rate 2.6% among 220,000; active means well fitted inhibition curve with a large enough effect; further: nearly all actives have a fitted effect of over 70% in size
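Here, H3K4me3 peptide (12.5 µM in substrate mix) is demethylated by KDM5BΔAP, 200 nM final, after 10 min compound exposure. Formaldehyde product is coupled through FDH (0.25 U/mL in mix) to NADH fluorescence; 30-min ΔRFU feeds dose-response curves.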
Each line names hits and unclear results; the compound was inactive in the other large screens.

COCCN(C(=O)CC1OC(=O)c2ccccc21)c1c(N)n(Cc2ccccc2)c(=O)[nH]c1=O (stereo not given)	none
Fc1ccc2nc(CO[C@H]3CN(Cc4ccc5ccccc5n4)C[C@H]3F)[nH]c2c1	KDM5B inhibitor 35µM
Clc1ccccc1-n1c(SCc2nc(-c3cccs3)no2)nnc1N1CCCC1	none
O=C(c1cc(C2CC2)nc2onc(C3CCNCC3)c12)N1CCCCC1	none
Cc1cc(C(=O)NC2CCN(C(=O)C3CC3)CC2)c2ccc(F)cc2n1	none
CCNC(=O)N1CCCC(Cc2nc(C3CCOCC3)no2)C1 (stereo not given)	none
Cc1ccc(CNC(=O)CSc2ncc(S(=O)(=O)c3ccc(Br)cc3)c(=O)[nH]2)cc1	none
Cc1cc2cc(-c3c(C)noc3C)nc(-c3ccc([S+](C)(=O)[O-])cc3)c2o1	KDM5B inhibitor 35.5µM
CCC(C(=O)Nc1cccc(OC)c1)n1cnc2ccccc2c1=O (stereo not given)	none
CCCc1noc(-c2ccn3c(CNC(=O)c4cc(F)ccc4F)nnc3c2)n1	KDM5B inhibitor 32µM
Fc1ccccc1-c1noc(-c2nc(-c3ccccc3F)no2)n1	none
CN(C)C(=O)c1ccnc(-c2nnc3ccc(N4CCCCC4)nn23)c1	none
O=C(NCC1CC1)C1(CCO)CCN(Cc2ccccc2)C1 (stereo not given)	none
Cc1noc(C)c1-c1cc(-c2ccc(CO)cc2)cn2cncc12	KDM5B inhibitor 35.5µM
O=C1COc2ccc(OCC3CC3)nc2CN1Cc1ccc(C(F)(F)F)cc1	none
Cc1cccn2c(CNC3CCCc4ccccc43)c(C(=O)N3CCOCC3)nc12 (stereo not given)	none
Cc1nc2ccccc2n1CCC(=O)N1CC[C@H](CO)[C@@H](O)C1	none
CN(C)c1cccc(-c2cc3c(cn2)CN(Cc2cccnc2)CCN3)c1	none
O=C(Cc1c[nH]c2ccccc12)Nc1cc(S(=O)(=O)N2CCOCC2)ccc1N1CCCCCC1	none
COc1cccc(NC(=O)c2ccnc(-c3nnc4ccc(Nc5ccccc5)nn34)c2)c1	none
Cc1noc(-c2ccccc2NC(=O)c2ccncc2)n1	none
O=C1CC(c2ccccc2)N(C(=O)CNC(=O)C2CCCC2)CCCCCCN1 (stereo not given)	none
O=C(c1nccc2ccccc12)N1CCC(N2C(=O)C(O)C23CCCCC3)CC1 (stereo not given)	none
COc1nccnc1NC1CCN(C(=O)Cc2ccsc2)CC1	KDM5B inhibitor 31.6µM
CC(C)C(C)NC(=O)COC(=O)/C=C/c1cccc2cccnc12 (stereo not given)	none
Cc1ccc(-c2nnc3ccc(NCc4cccs4)nn23)nc1	none
CC1=C[C@@H](CN2CCN(CCO)CC2)[C@H](C(C)C)C[C@H]1Cc1nnc(-c2ccncc2)o1	none
CC(C)(C)C(=O)Nc1ccccc1C(=O)NCc1cccnc1	none
COc1cc(Nc2ccc3nnc(-c4ccc(C)cn4)n3n2)cc(OC)c1OC	none
CCOC(=O)Nc1cccc(N2CCn3c(nc4cc(Cl)ccc43)C2)c1	none
CCc1ocnc1C(=O)N1CCC(Oc2ccccc2)(C(=O)O)CC1	none
CC(C)CC(=O)NC1CCN(c2cnn(C)c(=O)c2)CC1	none
Cc1noc(-c2nc(Cc3cccc(F)c3)no2)n1	none
Cc1ccc2c(=O)c(C(=O)c3ccc(F)cc3)cn(CC(=O)Nc3ccc4c(c3)OCCO4)c2n1	none
COC(=O)CNC(=O)c1cc(-c2cnccc2Cl)c2cccn2n1	none
CCC(Oc1ccc(Cl)cc1)C(=O)O (stereo not given)	none
CCn1cc(/C=C(\NC(=O)c2ccco2)C(=O)NCCO)c2ccccc21	none
COc1ccc(C(=O)NC[C@H]2O[C@@H](CC(=O)NCCN(C)C)[C@H](O)[C@@H]2O)cc1	none
CC(C)Nc1cc(N2CCN(Cc3ccccc3F)C(CCO)C2)ncn1 (stereo not given)	none
COc1ccccc1CCC(=O)NC(C)C(=O)N1CCN(c2ccccn2)CC1 (stereo not given)	KDM5B inhibitor 25µM
O=C(c1ccccn1)N1CCC[C@H]1c1nc(-c2ccccc2)no1	none
COc1ccc(CCC(=O)N2CCCOCCNC(=O)[C@@H]3CCCC[C@@H]32)cc1	none
CC(=O)COC(=O)c1ccccc1C(=O)c1ccc(C)c(C)c1	none
O=C1CN(Cc2ccc(-c3cnc4c(OCc5ccccc5)nccn34)cc2)CCN1	KDM5B inhibitor 35µM
CCN(CC)S(=O)(=O)c1ccc(OC)c(-n2cnnn2)c1	none
COc1ccc(NC(=O)CN(C)S(=O)(=O)c2cnc[nH]2)cc1	none
O=C(Nc1ccc(Cl)c(-c2nc3ncccc3o2)c1)c1ccco1	none
O=C(O)CCn1ncc2cc(OCC3CCN(C(=O)C4CC4)CC3)ccc21	none
Cc1ccc(CCNC(=O)c2cc3n(n2)CC(c2ccc4c(c2)OCO4)OC3)cc1 (stereo not given)	KDM5B inhibitor 25µM
CN1CCN(c2cc(=O)c3ccnc(-c4ccc(F)cc4)c3o2)CC1	KDM5B inhibitor 28.2µM
O=C(NCc1cccnc1)C(=O)NCC(c1ccco1)N1CCOCC1 (stereo not given)	none
CCOc1ccc(S(=O)(=O)N2CCN(C(=O)COc3ccc(Br)cc3)CC2)cc1	none
